Assay outcomes from PubChem.
AHR act: AHR activators, primary screen, cell-based, luminescence, luciferase reporter, human; Aryl hydrocarbon receptor (Homo sapiens), P35869; AHR-responsive luciferase reporter cells; activation, % at 5 µM; actives 2.5% (n = 320,000); AID 2796, 2010; in the data active means activation above about 47%
Target sequence (P35869 whole entry, looked up): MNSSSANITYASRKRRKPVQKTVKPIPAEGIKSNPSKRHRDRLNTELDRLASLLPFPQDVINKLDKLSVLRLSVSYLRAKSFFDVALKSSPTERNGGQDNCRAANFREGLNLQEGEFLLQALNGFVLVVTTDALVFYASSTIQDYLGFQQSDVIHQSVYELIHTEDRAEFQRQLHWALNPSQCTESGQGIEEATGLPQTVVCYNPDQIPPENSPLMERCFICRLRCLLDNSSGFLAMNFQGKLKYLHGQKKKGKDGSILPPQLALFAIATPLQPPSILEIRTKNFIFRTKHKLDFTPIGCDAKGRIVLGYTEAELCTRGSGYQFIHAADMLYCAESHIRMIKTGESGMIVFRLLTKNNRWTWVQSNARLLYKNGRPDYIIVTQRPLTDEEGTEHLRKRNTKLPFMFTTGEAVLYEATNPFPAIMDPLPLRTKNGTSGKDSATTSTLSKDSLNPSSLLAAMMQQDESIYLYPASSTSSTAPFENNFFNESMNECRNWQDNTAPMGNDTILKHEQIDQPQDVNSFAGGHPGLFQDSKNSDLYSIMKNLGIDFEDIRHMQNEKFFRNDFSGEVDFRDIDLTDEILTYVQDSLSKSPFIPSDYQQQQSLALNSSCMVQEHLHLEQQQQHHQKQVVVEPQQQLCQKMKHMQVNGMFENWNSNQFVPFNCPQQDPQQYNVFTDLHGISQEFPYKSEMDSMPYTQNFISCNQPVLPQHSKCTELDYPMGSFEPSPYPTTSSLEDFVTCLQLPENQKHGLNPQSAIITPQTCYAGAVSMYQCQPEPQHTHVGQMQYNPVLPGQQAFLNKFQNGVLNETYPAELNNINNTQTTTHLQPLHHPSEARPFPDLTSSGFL
DAX1 inh: DAX1 (NR0B1) inhibitors, primary screen, cell-based, HEK293, Gal4-DAX1, luciferase luminescence | actives 0.99% (n = 340,000) | HEK293 Gal4-DAX1 luciferase reporter | Nuclear receptor subfamily 0 group B member 1 (Homo sapiens), P51843 | inhibition, % at 6.75 µM;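 active means inhibition above the mean over all tested compounds plus 3 SD, cut at about 4.2% in these data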;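 further: inhibition shows as a rise in luminescence from relieved DAX1 repression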
HSP90 refold inh: HSP90 inhibitors, primary screen, cell lysate, luminescence. actives 0.91% (n = 290,000). Rabbit reticulocyte lysate, luciferase refolding luminescence, 3 h. inhibition, % at 5.6 µM;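 active means inhibition above the screen-wide mean plus 3 SD, computed separately per campaign, cut at about 16% in these data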;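 further: inhibitors lower the luminescence because luciferase stays unfolded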
HSF1 inhib: HSF1 inhibitors in luciferase reporter cells, primary screen, cell-based, NIH3T3, luminescence. NIH3T3-HGL HSE-luciferase, MG132-induced, luminescence 8 h; active compounds read low. actives 0.77% (n = 300,000). activity change, negative = inhibition, % at 7.5 µM (by protocol);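 active means more than half of replicate wells show activity change below -50%, luminescence cut by over half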;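 further: luciferase reports HSF-1 transcriptional activity via heat shock element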
HSF1 activator: HSF-1 activators, primary screen, NIH3T3-HGL cells, MG132 stress, luminescence, single point | actives 1.7% (n = 300,000) | AID 504408, 2011 | NIH3T3-HGL HSF-1 luciferase reporter, 8 h; 100% = twice DMSO control signal | activation, % at 9 µM;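 active means mean replicate activation of at least 50% with a set share of replicates each reaching 50%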
GAA850 FXN act: FXN promoter activators, primary screen, cell-based, luciferase luminescence, HEK293 lucGAA850. HEK293 lucGAA850 FXN promoter luciferase reporter, 24 h; percent of 10 µM SAHA response. activation, % at 6 µM. actives 0.56% (n = 360,000);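 active means activation above the average of all compounds screened plus 3 SD, cutoff fixed separately per campaign, cut at about 7.5% in these data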
A number is an active result; 0 = inactive; - = no result given. In the library only some 5.9% were active in any assay of this set; here they are far more common.

SMILES	AHR act	DAX1 inh	HSP90 refold inh	HSF1 inhib	HSF1 activator	GAA850 FXN act
N#CCCn1nnc(-c2ccccc2F)n1	0	0	0	-63	0	0
O=C1Nc2ccccc2O/C1=C\c1ccccc1Br	53	0	0	0	0	0
CN(C)C(=O)N1CCN(c2nc(-c3ccccc3)cs2)CC1	0	4.6	0	0	0	0
Nn1c(SCC(=O)Nc2ccc3c(c2)OCCO3)nnc(CCC(=O)O)c1=O	0	0	0	0	0	0
CCC(C)Nc1nc(-c2ccc3c(c2)NC(=O)CO3)cs1 (stereo unspecified)	63	0	0	0	0	0
CCCCN(C)C(=O)C1CCC(CNS(=O)(=O)c2ccc3c(c2)CC(C)N3C(=O)C2CC2)CC1 (stereo unspecified)	0	0	0	0	60.8	0
S=C(NCCc1ccccc1)Nc1ccccc1Cl	0	0	0	0	0	0
C#CCN(C[C@@H]1[C@@H](OC(=O)NCc2ccco2)[C@@H](OC(=O)NCc2ccco2)CN(C(=O)OC(C)C)N1C(=O)OC(C)C)S(=O)(=O)c1ccc(C)cc1	-	0	-	-	-	0
Cc1nn(-c2ccccc2)c(Cl)c1C(=O)N1CCN(C)CC1	0	9.1	0	0	0	0
Cc1nc2ccc(NC(=O)N3CCCCC3)cc2s1	0	0	0	0	0	0
O=C(N/N=C/C(Br)=C/c1ccccc1)c1ccc([N+](=O)[O-])cc1	0	0	0	0	59	0
Cc1cc(C)[n+]2[nH]c(N)c(N=Nc3ccccc3)c2n1	69.9	0	0	0	0	0
CCc1sc(C(=O)NNC(=O)c2cncc(Br)c2)cc1C	0	0	-	-	-	0
COCCn1c(SCc2ccc(C)cc2)nc2c1c(=O)[nH]c(=O)n2C	0	-	-	0	0	0
Cc1cccc(NC(=O)[C@@H]2CCCN2C2=NS(=O)(=O)c3ccccc32)c1C	0	4.4	-	-	-	0
COc1ccc2c3n(nc2c1)CCN=C3c1ccc(C)cc1	0	0	-	-	-	0
COc1ccc2cc(N3CCCC3=O)ccc2c1	-	0	-	-	-	0
Cc1ccc(-c2csc3nc[nH]c(=O)c23)c(C)c1	0	0	0	0	95	0
COc1ccc(C(=O)N[C@H](C(=O)Nc2nc3ccccc3[nH]2)C(C)C)cc1	0	0	0	0	0	0
NNc1ncnc2sc3c(c12)CCC3	0	6.3	0	0	0	0
Cn1c(/C(C#N)=C(\O)c2cccc(F)c2)nc2ccccc21	63	0	0	0	0	0
CC1CCCCC1NC(=O)CCn1c(=O)sc2ccccc21 (stereo unspecified)	0	0	0	0	0	0
COc1ccccc1-c1cnc(C(O)c2ccc(C)cc2)[nH]1 (stereo unspecified)	-	-	-	-	-	0
C[C@@H]1CN([C@@H](C)CO)C(=O)c2cc(NS(=O)(=O)c3ccc(F)cc3)ccc2O[C@@H](C)CCCCO[C@H]1CN(C)C(=O)NC1CCCCC1	-	0	-	-	-	0
Cc1ccc2c(C(=O)CSc3ccccc3)c(C)[nH]c2c1	58	0	0	0	55	0
SMILES	AHR act	DAX1 inh	HSP90 refold inh	HSF1 inhib	HSF1 activator	GAA850 FXN act
O=C(NCc1cccs1)c1ccc2sc([C@H]3C[C@H](O)[C@@H](CO)O3)nc2c1	-	-	-	-	-	0
Cc1ccccc1OCCNC(=O)c1ccc2ccccc2n1	0	0	0	0	86.3	0
c1cnc2nc(-c3ccc4c(c3)OCO4)cn2c1	64	0	0	0	0	0
CNC(=S)N1CCN(c2ccc(OC)cc2)CC1	0	0	0	0	0	0
Cc1cc2c(cc1C)NC(CC(=O)NCc1ccccc1)C(=O)N2 (stereo unspecified)	0	0	0	0	75.5	0
CCCCCCC(NC(=O)Cc1ccc2ccccc2c1)C(=O)O (stereo unspecified)	-	0	-	-	-	0
O=C(CCCc1ccccc1)NC12CC3CC(CC(C3)C1)C2	0	0	0	0	69	0
Cc1nn(-c2ccccc2)c2c1C(c1ccc(O)c(O)c1)N1C(=N2)C(Nc2ccccc2)=Nc2ccccc21 (stereo unspecified)	0	4.3	0	0	0	0
Cc1ccc(NC(=O)Nc2ccc3c(c2)nc(C)n3C)cc1	0	0	0	0	0	0
Cc1ccc2nc(SCc3ccc([N+](=O)[O-])cc3)[nH]c2c1	0	0	0	0	82	0
Cc1ccc(N(C)S(=O)(=O)c2cccc(C(=O)Nc3nc4ccccc4[nH]3)c2)cc1	0	0	0	0	0	0
O=[N+]([O-])c1cnc2ccccc2c1	0	0	0	0	0	0
CC(=O)NCCc1nc2ccccc2n1CCCCOc1ccccc1	-	0	0	0	53.7	0
C=CCN(CC=C)C(=O)c1ccccc1NC(=O)c1ccccc1C	56	0	0	0	0	0
O=C(/C=C/c1cccc([N+](=O)[O-])c1)NC(=S)Nc1cccc(NC(=O)c2ccccc2Cl)c1	0	0	0	0	61	0
Nc1ccc(C(=O)N/N=C/c2cn(Cc3ccccc3F)c3ccccc23)cc1	-	0	0	0	0	0
CC1=CC(=O)C(C(C)=Nc2cccc(Cl)c2)C(=O)O1 (stereo unspecified)	-	0	-	-	-	0
O=C(/C=C/c1cccc([N+](=O)[O-])c1)NC(=S)Nc1ccccc1C(=O)O	-	-	0	-	-	-
O=C(CN1C(=O)c2ccc([N+](=O)[O-])cc2C1=O)NC1CCS(=O)(=O)C1 (stereo unspecified)	0	5.6	-	0	0	0
COc1ccc(NC(=O)Nc2c(O)ccc3ccccc23)cc1	67	0	-	0	0	0
O=C(NCCCN1CCOCC1)C(=O)N/N=C/c1ccc2c(c1)OCO2	0	4.4	0	0	0	0
CCOc1ccccc1NC(=O)COC(=O)c1cc[n+]([O-])cc1	0	5.4	0	0	0	0
COC(=O)c1ccc(COc2ccc(F)cc2)o1	0	0	0	0	0	0
CN1/C(=C/c2cc[n+](C)c3ccccc23)C=Cc2ccccc21	-	0	0	-	-	0
Cc1ccc(NC(=O)Cn2c([N+](=O)[O-])cnc2C)cc1	0	0	0	0	0	0
Cc1cc(C)c(C2=CC(=O)C[C@H](c3ccc4c(c3)OCO4)C2)c(C)c1	0	0	-	-	-	0
CCc1nc2ccc(C(=O)Nc3ccc4c(c3)OCC(=O)N4)cn2c1N(C)C(=O)Cc1ccccc1	-	-	-	-	-	0
